From paper PMC5700166

Key:
Assay in all cases: protein-binding microarray (PBM); PBM: ~300 nM protein, 6 mM HEPES pH 7.8, 80 mM KCl, 0.5 mM EDTA, 0.5 mM EGTA, 6% glycerol, 35 ng/ul poly-dIdC, 1% milk, 1 h, room temperature; Ap Aiptasia and Nv Nematostella (sea anemones) / Co Capsaspora / Aq Amphimedon (sponge) / Dm Drosophila / Hu human; RHD is the Rel homology domain; high values mean tight binding
Conditions in all cases: dsDNA, one strand shown
[1] = target: T1, GST-Ap-NF-kB RHD (Exaiptasia pallida (Aiptasia), UniProt A0A913YAJ5 2-422)
T1 sequence: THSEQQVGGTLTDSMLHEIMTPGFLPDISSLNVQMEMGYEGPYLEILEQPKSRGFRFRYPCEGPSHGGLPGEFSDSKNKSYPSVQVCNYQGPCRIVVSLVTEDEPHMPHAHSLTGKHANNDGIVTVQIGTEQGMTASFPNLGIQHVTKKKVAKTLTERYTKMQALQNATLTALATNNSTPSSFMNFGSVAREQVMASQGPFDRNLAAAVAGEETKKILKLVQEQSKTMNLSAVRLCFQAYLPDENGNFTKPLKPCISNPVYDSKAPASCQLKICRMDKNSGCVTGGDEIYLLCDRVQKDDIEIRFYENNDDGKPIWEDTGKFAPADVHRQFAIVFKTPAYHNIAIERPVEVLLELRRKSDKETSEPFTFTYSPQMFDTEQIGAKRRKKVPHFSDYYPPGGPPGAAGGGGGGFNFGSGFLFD

[2] = target: T2, GST-Nv-NF-kB (Cys allele) (Nematostella vectensis, UniProt E5G601 2-411)
T2 sequence: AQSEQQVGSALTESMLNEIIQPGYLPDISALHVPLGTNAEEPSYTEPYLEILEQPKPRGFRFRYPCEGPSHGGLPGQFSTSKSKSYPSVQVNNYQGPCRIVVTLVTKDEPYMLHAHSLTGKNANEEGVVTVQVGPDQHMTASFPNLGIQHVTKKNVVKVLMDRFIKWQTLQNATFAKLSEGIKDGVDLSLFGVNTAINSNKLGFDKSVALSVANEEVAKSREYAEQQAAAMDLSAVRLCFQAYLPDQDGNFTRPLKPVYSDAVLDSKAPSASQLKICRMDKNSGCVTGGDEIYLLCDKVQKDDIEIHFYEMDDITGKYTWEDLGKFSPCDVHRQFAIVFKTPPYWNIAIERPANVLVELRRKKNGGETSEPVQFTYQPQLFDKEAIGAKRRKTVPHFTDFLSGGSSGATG

[3] = target: T3, GST-Co-NF-kB (Capsaspora owczarzaki, UniProt F1ARL5 200-546)
T3 sequence: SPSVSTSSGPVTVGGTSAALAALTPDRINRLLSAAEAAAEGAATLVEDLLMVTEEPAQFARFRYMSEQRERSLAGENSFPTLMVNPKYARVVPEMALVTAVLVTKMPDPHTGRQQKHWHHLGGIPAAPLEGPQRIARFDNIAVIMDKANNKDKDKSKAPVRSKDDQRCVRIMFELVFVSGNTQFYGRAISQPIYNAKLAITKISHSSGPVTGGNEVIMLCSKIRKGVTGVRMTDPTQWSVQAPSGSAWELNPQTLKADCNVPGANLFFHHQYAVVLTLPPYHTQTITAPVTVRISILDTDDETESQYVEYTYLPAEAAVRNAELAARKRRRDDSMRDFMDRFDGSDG

[4] = target: T4, GST-Dm-Relish (Drosophila melanogaster, UniProt Q94527 99-473)
T4 sequence: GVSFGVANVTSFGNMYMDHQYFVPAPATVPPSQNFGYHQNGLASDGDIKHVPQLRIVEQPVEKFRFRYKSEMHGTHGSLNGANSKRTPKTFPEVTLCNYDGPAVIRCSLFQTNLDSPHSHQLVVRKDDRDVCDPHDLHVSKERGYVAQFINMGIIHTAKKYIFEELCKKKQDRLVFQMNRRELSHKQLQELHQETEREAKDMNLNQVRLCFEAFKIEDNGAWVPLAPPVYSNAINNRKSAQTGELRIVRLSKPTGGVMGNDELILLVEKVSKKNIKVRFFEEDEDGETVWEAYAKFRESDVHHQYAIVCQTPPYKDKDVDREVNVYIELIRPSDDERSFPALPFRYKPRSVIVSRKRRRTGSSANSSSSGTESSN

[5] = target: T5, GST-Aq-NF-kB (Amphimedon queenslandica, UniProt A9Y5G7 2-389)
T5 sequence: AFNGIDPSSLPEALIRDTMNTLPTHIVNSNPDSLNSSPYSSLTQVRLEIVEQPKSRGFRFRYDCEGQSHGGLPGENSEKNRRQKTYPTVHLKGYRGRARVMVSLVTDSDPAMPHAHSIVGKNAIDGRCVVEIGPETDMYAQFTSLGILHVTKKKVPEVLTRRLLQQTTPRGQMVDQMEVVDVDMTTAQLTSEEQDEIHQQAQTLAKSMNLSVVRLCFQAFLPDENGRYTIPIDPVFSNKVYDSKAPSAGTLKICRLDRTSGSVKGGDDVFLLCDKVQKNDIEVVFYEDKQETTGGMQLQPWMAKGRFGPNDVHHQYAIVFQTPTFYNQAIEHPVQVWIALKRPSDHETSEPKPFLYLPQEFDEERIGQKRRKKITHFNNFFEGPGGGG

Sequence	binding signal [1] [z-score]	binding signal [2] [z-score]	binding signal [3] [z-score]	binding signal [4] [z-score]	binding signal [5] [z-score]
CCGATTAACATCAGGGATTTTCATGATGTTAATCGGGTCTTGATTCGCTTGACGCTGCTG	5.23	4.83	1.61	6.05	5.16
CCGATTAACATCACCGCCCCACGTGATGTTAATCGGGTCTTGATTCGCTTGACGCTGCTG	1.95	1.73	1.4	1.95	1.28
CCGATTAACATCAATAAATACCCTGATGTTAATCGGGTCTTGATTCGCTTGACGCTGCTG	3.73	5.36	2.51	4.58	4.69
CCGATTAACATCAAAAAACCCACTGATGTTAATCGGGTCTTGATTCGCTTGACGCTGCTG	2.65	2.49	1.66	5.49	3.61
CCGATTAACATCAAATCATCCCCTGATGTTAATCGGGTCTTGATTCGCTTGACGCTGCTG	4.78	5.38	5.87	4.06	5.27
CCGATTAACATCAGGATGTTCCCTGATGTTAATCGGGTCTTGATTCGCTTGACGCTGCTG	2.3	1.77	1.42	1.99	4.33
CCGATTAACATCAAATTCCCAGTTGATGTTAATCGGGTCTTGATTCGCTTGACGCTGCTG	1.52	3.74	2.97	4.29	2.37
CCGATTAACATCAATTTTCCCAATGATGTTAATCGGGTCTTGATTCGCTTGACGCTGCTG	1.98	3.86	3.99	1.29	2.61
CCGATTAACATCAGACCTTCCCCTGATGTTAATCGGGTCTTGATTCGCTTGACGCTGCTG	4.8	4.93	4.12	4.54	5.13
CCGATTAACATCATAAGCGGGGATGATGTTAATCGGGTCTTGATTCGCTTGACGCTGCTG	3.32	3.81	4.81	2.26	3.7
CCGATTAACATCACAGTACCCCCTGATGTTAATCGGGTCTTGATTCGCTTGACGCTGCTG	5.34	2.85	3.67	1.94	2.91
CCGATTAACATCAGGGATTACCATGATGTTAATCGGGTCTTGATTCGCTTGACGCTGCTG	3.4	1.46	1.11	6.01	3.67
CCGATTAACATCACGAAAATCCCTGATGTTAATCGGGTCTTGATTCGCTTGACGCTGCTG	4.71	4.39	1.55	6.19	4.64
CCGATTAACATCAGGAATACCCCTGATGTTAATCGGGTCTTGATTCGCTTGACGCTGCTG	6.59	6.44	4.14	6.46	6.92
CCGATTAACATCACCAAATTCCCTGATGTTAATCGGGTCTTGATTCGCTTGACGCTGCTG	4.1	4.67	3.82	4.02	4.03
CCGATTAACATCAGGAAGTTCCCTGATGTTAATCGGGTCTTGATTCGCTTGACGCTGCTG	4.78	5.36	2.57	4.82	7.74
CCGATTAACATCAAGGGATTTTCTGATGTTAATCGGGTCTTGATTCGCTTGACGCTGCTG	5.78	6.63	1.57	6.57	6.65
CCGATTAACATCACGGAGTCCCCTGATGTTAATCGGGTCTTGATTCGCTTGACGCTGCTG	6.33	4.74	2.46	7.32	4.65
CCGATTAACATCAAATTCCCTCGTGATGTTAATCGGGTCTTGATTCGCTTGACGCTGCTG	3.11	4.96	2.32	3.26	4.09
CCGATTAACATCAAGGGGGGAGATGATGTTAATCGGGTCTTGATTCGCTTGACGCTGCTG	5.84	5.1	6.56	2.93	4.98
CCGATTAACATCAAAAACTCCCATGATGTTAATCGGGTCTTGATTCGCTTGACGCTGCTG	4.22	5.15	2.58	5.66	5.3
CCGATTAACATCAGGCTTTCCCATGATGTTAATCGGGTCTTGATTCGCTTGACGCTGCTG	1.49	2.94	2.07	2.07	2.88
CCGATTAACATCAGGGAAAAAACTGATGTTAATCGGGTCTTGATTCGCTTGACGCTGCTG	2.85	4.45	5.17	5.49	5.31
CCGATTAACATCAATGTCCCCCCTGATGTTAATCGGGTCTTGATTCGCTTGACGCTGCTG	5.26	4.79	8.35	3.82	4.85
CCGATTAACATCAGGGACACCCCTGATGTTAATCGGGTCTTGATTCGCTTGACGCTGCTG	6.11	4.44	3.39	7.09	6.84
CCGATTAACATCAGACCTCCCCCTGATGTTAATCGGGTCTTGATTCGCTTGACGCTGCTG	6.03	3.94	5.48	2.4	4.44
CCGATTAACATCAGGGAACAACCTGATGTTAATCGGGTCTTGATTCGCTTGACGCTGCTG	2.52	2.46	1.05	4.7	4.61
